Results filed as inconclusive are left out. Calls of active or inactive are those of the source. Calls come from the whole dose curve; as a rule, active = well fitted cell-killing curve with a large enough effect; inconclusive = small, poorly fitted or top-dose-only effect, or effect the other way; inactive = flat fitted curve, though single readings scatter.
What was measured:
Test in all cases: Primary qHTS to identify gynecologic anti-cancer compounds using libraries of approved drugs and bioactive compounds (AID 1345084); note: nearly all actives have a fitted effect of over 55% in size
[1] = system: CASKI; conditions: Gynecologic cancer cell panel viability, ATPlite luminescence, 48 h; series mostly up to 57.5 µM
Outline: (§1)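 Cell viability after 48 h drug treatment, ATPlite luminescence readout; five doses.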

[2] = system: Es-2; conditions: Gynecologic cancer cell panel viability, ATPlite luminescence, 48 h; series mostly up to 57.5 µM
Outline: as §1

[3] = system: HeLa; conditions: Gynecologic cancer cell panel viability, ATPlite luminescence, 48 h; series mostly up to 57.5 µM
Outline: as §1

[4] = system: Hek293T; conditions: Gynecologic cancer cell panel viability, ATPlite luminescence, 48 h, control line for the selectivity index; series mostly up to 57.5 µM
Outline: as §1

[5] = system: JEG-3; conditions: Gynecologic cancer cell panel viability, ATPlite luminescence, 48 h; series mostly up to 57.5 µM
Outline: as §1

[6] = system: OV90; conditions: Gynecologic cancer cell panel viability, ATPlite luminescence, 48 h; series mostly up to 57.5 µM
Outline: as §1

[7] = system: PA-1; conditions: Gynecologic cancer cell panel viability, ATPlite luminescence, 48 h; series mostly up to 57.5 µM
Outline: as §1

[8] = system: SKOV3; conditions: Gynecologic cancer cell panel viability, ATPlite luminescence, 48 h; series mostly up to 57.5 µM
Outline: as §1

[9] = system: Tov-21-G; conditions: Gynecologic cancer cell panel viability, ATPlite luminescence, 48 h; series mostly up to 57.5 µM
Outline: as §1

[10] = system: Tov112D; conditions: Gynecologic cancer cell panel viability, ATPlite luminescence, 48 h; series mostly up to 57.5 µM
Outline: as §1

Measured: Potency

COc1cc(S(N)(=O)=O)cc(C(=O)O)c1OC
inactive: all assays above

C[C@H]1C[C@@H]2[C@H]([C@@H](O)C[C@@]3(C)[C@H]2CC[C@]3(O)C(=O)CO)[C@@]2(C)C=CC(=O)C=C12
inactive: all assays above

NC(=O)COCCN1CCN(C(c2ccccc2)c2ccc(Cl)cc2)CC1 (stereo not given)
inactive: all assays above

CN1C(CSCC(F)(F)F)Nc2cc(Cl)c(S(N)(=O)=O)cc2S1(=O)=O (stereo not given)
inactive: all assays above

CCCCC(=O)OCC(=O)[C@H]1[C@H](C)C[C@H]2[C@@H]3C[C@H](F)C4=CC(=O)C=C[C@]4(C)[C@@]3(F)[C@@H](O)C[C@@]21C
inactive: all assays above

CC(=O)[C@H]1CC[C@H]2[C@@H]3C=CC4=CC(=O)CC[C@@]4(C)[C@@H]3CC[C@]12C
inactive: all assays above

CC(C)Cc1ccc(C(C)C(=O)OCc2ccccn2)cc1 (stereo not given)
inactive: all assays above

CCN(CC)CC(=O)Oc1ccc(NC(C)=O)cc1
inactive: all assays above

CN1CCCN=C1/C=C/c1cccs1
inactive: all assays above

CCCCCCn1c(=O)c2c(ncn2C)n(C)c1=O
inactive: all assays above

CCOc1ccccc1OCC1CNCCO1 (stereo not given)
inactive: all assays above

COc1cc2c(cc1OC)C(=O)CC2
inactive: all assays above

CCOC(=O)C(=O)CCc1ccccc1
inactive: all assays above

O=C1OC2(c3ccccc31)c1cc(I)c(O)c(I)c1Oc1c2cc(I)c(O)c1I
inactive: all assays above

CC(C)C(=O)Nc1cccc(C(F)(F)F)c1
inactive: all assays above

OCCCc1ccccc1
inactive: all assays above

O=C(O)Cc1ccccc1Oc1ccc(Cl)cc1Cl
inactive: all assays above

CCN1CCN(C(=O)N[C@@H](C(=O)N[C@@H]2C(=O)N3[C@@H]2SC(C)(C)[C@H]3C(=O)O)c2ccccc2)C(=O)C1=O
inactive: all assays above

CC(=O)N[C@@H](CCC(N)=O)C(=O)O
inactive: all assays above

O=C(CCCl)NCc1ccccc1
inactive: all assays above

C/C(=N/NC(=O)c1ccncc1)C(=O)O
inactive: all assays above

COc1cc2c(cc1OC)CN(C(=O)[C@H](C)N[C@@H](CCc1ccccc1)C(=O)O)[C@H](C(=O)O)C2
inactive: all assays above

Source: PubChem BioAssay (NCATS)
